Experimental data taken from the supplement of paper PMC6555819.

What was measured:
Experiment in all cases: PBM binding z-score (relative to random genomic background probes); higher = stronger binding; sequences stand for … in GC…GCGATTGACAGCGTAGAATGAAGG
[1] = tested on: RARb homodimer (NR concentration 270 nM)
Outline: (§1)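 Random background probes are the reference for binding z-scores. These scores derive from regression-normalized fluorescence on custom Agilent 4×180K protein-binding microarrays incubated 1 h with ligand-free nuclear receptor dimers. Binding was detected with antibodies against each partner (one per run).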

[2] = tested on: RARg:RXRa (NR concentration 270 nM, RXRa partner concentration 90 nM)
Outline: as §1

[3] = tested on: RARg homodimer (NR concentration 270 nM)
Outline: as §1

[4] = tested on: RXRa DBDmut IVT, anti-RXR (DBD mutation: RXRa K156A/R161A, NR concentration 90 nM)
Outline: as §1

[5] = tested on: RXRa homodimer (NR concentration 180 nM)
Outline: as §1

[6] = tested on: THRa:RXRa (NR concentration 90 nM, RXRa partner concentration 90 nM)
Outline: as §1

[7] = tested on: THRa homodimer (NR concentration 90 nM)
Outline: as §1

[8] = tested on: VDR homodimer (NR concentration 270 nM)
Outline: as §1

Sequence	PBM binding z-score [1]	PBM binding z-score [2]	PBM binding z-score [3]	PBM binding z-score [4]	PBM binding z-score [5]	PBM binding z-score [6]	PBM binding z-score [7]	PBM binding z-score [8]
CAAACTTGGTCAAAGGTCAAAGTCGAGCCAACCA	4.86	7.37	6.36	1.58	8.93	3.89	0.672	2.28
ACTAGCAGGCCAACTTTGGGTCACTCAAACAAAG	2.34	2.46	1.61	-0.27	0.885	2.62	1.19	0.371
TCATGTAGATCAAAGGTTAAGAAAGCCGAAGCCT	1.55	1.96	0.89	1.08	3.55	1.37	-0.229	-0.0577
TGAATGAGGTTAGAGATCAGGGAACGTGGCGTCG	0.675	1.04	0.944	-0.0534	1.71	1.39	0.0858	-0.315
GTACCAAGGTGAATAGTTCGTTGATGAGTAGGCG	1.71	1.94	1.34	-0.0101	0.854	1.39	0.601	0.698
AGTCAAATTTCAGGACGAGGTAACGTAAAGCACG	0.179	0.276	0.438	-0.237	0.24	2.29	1.82	0.197
CGTCCATGGTCAGAGAGGTCAGTGAATGCCGAGT	4.09	3.16	4	0.839	2.97	2.58	0.835	2.63
TCATATAGGTAAAACAGGTGAAAGTCGGCATCTA	0.437	0.572	0.226	1.71	1.1	0.827	0.0853	-0.37
TCATATAGGCAAATGCTAGGTGAAAGTCCGATCT	0.285	0.0737	0.0347	1.15	0.445	0.84	0.227	-0.285
CCAGGCAGGTGAAAGGTAACTCAGTCTGGTACGC	0.447	0.784	0.255	-0.641	1.53	0.824	-0.15	-0.0369
GCAACTGGGGCATCAGCAGGTTACCATAACTTAA	0.793	0.74	0.473	0.26	0.318	1.04	0.19	-0.0433
TATCCTAGGTCATTCAGGGGCCAGTATAGAAAGC	3.68	6.44	4.99	2.55	3.59	3.76	1.57	2.01
CCTAGCAGGCCAATCTGGGTCACTGAAGGCTTGA	2.38	1.15	1.38	0.114	0.872	3.79	0.399	-0.314
TCTGCTAGGTCAGTTGGTCAGCAAACGAGCTGCC	2.52	2.78	3.8	0.526	0.98	1.35	-0.0215	-0.695
GCTAGTTGGTCAGTAAAAGGTCACACTCCGGTCG	5.07	5.14	4.48	0.827	5.23	3.58	2.19	1.59
ATCTCTAGGTATCCAAGTTCAGTGAATGCCGAAC	1.46	0.373	0.76	0.842	0.354	0.837	0.736	2.5
ACATACAGGTGAGTGAAGGTAACTCAGCTGGACG	0.773	1.2	0.903	0.0119	0.795	2.21	-0.215	0.00472
TCTTATAGGTAATACAGGTGAAAGTCGGCATCTA	0.728	0.769	0.709	1.75	1.18	1.09	0.611	0.529
ATCTCCAGGTAAAGATAGTTCAGTGAATGCAAAT	1.03	0.342	0.839	0.0268	-0.000636	1.06	0.451	0.711
CGTCAAAGTTCAACTAAGGGAACGTAAAGCACGC	3.93	5.85	6.56	4.65	5.21	4.49	0.0368	3.51
CCTAGTTGGTCAAGGTGACACACGCTATAGGTAC	1.8	1.49	1.74	0.165	1.05	2.06	1.65	0.83
GATACAGGGTCAGCTAGAGGCCAGAGGATGGAAA	3.55	6.91	4.81	1.22	4.69	2.93	0.198	0.847
TGAATGAGGTTAAAGATAAGGGAACGTGGCGTCG	0.5	2.21	1.32	1.25	2.88	2.37	0.283	0.766
GCTATTAGTTGAAAGCGCAACCGAATGATTCTCG	-0.696	-0.258	-0.0474	0.445	-0.166	-0.508	-0.515	-0.738
GCTGCTAGGTCAGGTTGCTCAGCTAACGGGTACG	2.14	2.32	2.99	0.623	0.855	1.49	0.194	0.297
ACTAGCGGGCCAAGTTTGGGTCACTCAAACAAAG	2.11	2.14	1.65	-0.0414	1.01	2.43	0.811	0.0653

Sequence	PBM binding z-score [1]	PBM binding z-score [2]	PBM binding z-score [3]	PBM binding z-score [4]	PBM binding z-score [5]	PBM binding z-score [6]	PBM binding z-score [7]	PBM binding z-score [8]
ACAGACAGGTGATGAAGGTAACGCAGGCTATCAT	0.353	0.208	0.319	-0.195	0.253	0.435	-0.159	-0.267
ATCTCTAGGTAAAAGTTCTGTGAATCCCGAGGAT	-0.265	0.293	0.308	-0.0693	0.153	0.234	0.364	0.467
GATACAGGGTCCAGGCCAGAGTACGCGTATTGAT	0.265	0.144	0.255	-0.135	0.291	-0.105	-0.0572	0.607
CCGACTGGGGCAGAAAGGTTACCGTACCATCCGG	2.49	1.52	1.28	-0.805	1.84	1.18	-0.556	-0.155
ACCTACGGGTCAACGAGGTTATAGCACGCGTATA	3.18	5.47	4.95	2.06	5.89	3.88	0.718	3.51
CCTTACGGGTCACTCCAGGTTATGGCATCGGAGT	3.07	4.46	4.54	1.4	4.22	5.16	0.627	1.62
TCTGCTAGGTCAACGATGGTCACCTAATCTGCTA	3.63	4.17	4.77	1.06	2.69	3.58	1.37	0.156
TCATATGGGTAAAGGTGAAAGTCGAACGATATGA	1.36	1.41	0.964	0.352	2.08	1.24	-0.573	-0.341
AATCAAAGTTCAGGACGAGGTAACGTAAAGCACG	3.22	4.66	4.55	2.68	2.92	3.92	1.58	2.06
AGAGACAGGTGATGAAGGTAACTCAGGCTATCAT	0.746	0.284	0.541	-0.709	0.56	1.25	0.485	0.0584
CCTACTGGGCCAAGATCATTGATCAGTCAAAGCA	-0.51	-0.246	-0.13	-0.666	-0.589	-0.314	-0.633	-0.179
ATCTCTAGGTAAGACTCAGTTCAGTTAAGAACGC	0.724	0.306	0.466	0.735	-0.175	1.44	0.728	1.6
CGTCCAAGGTCAGGAGGTCAGTGAAAGCGACGTG	5.53	7.05	7.08	2.75	6.98	4.05	2.68	2.82
ATCTCTTGGTAACAAGTTCAGTGAAAGAGAGGAC	1.67	0.629	1	1.09	0.531	0.831	0.489	2.61
TCTTGTAGATCAACCGGAGGTTAAGAAAGATCGA	0.462	1.22	0.219	0.651	0.914	1.12	-0.269	-0.0131
CCTACTGGGCCAAGGTCATTTATCAGTCAAAGCA	3.46	3.47	2.79	1.61	3.07	3.27	2.44	3.42
CGAACTAGGTCAGAACAGGACGGTGAAGGATGAT	1.69	2.3	3.17	0.53	1.14	2.43	-0.175	-0.257
TCATATAGGTAAAAGGTGAAAGTTGGTGTGGTAA	2.19	2.24	0.981	1.89	3.27	1.9	0.96	0.577
TCTTGGAGATCAATAGAGGTTAAGAAAGTGCGCT	1.39	0.878	0.376	0.544	1.5	3.19	-0.339	0.159
CCTGGGAGGACAACAGGAGGTCAGAGCTGCCAGA	3.72	3.71	3.6	-0.219	2.29	3.05	1.32	1.37
AGAATGAGGTTATACGTAGATTAGGGAAGAAAGT	0.89	1.67	1.05	1.49	2.3	2.27	0.694	1.09
TCTGCTAGGTCAGTTGGTCAGCTCACGAGCTGCC	2.45	2.61	3.31	0.58	1.15	1.38	0.196	-0.78
CCTTACGGATCACTCCAGGTTATAGCATCGGAGT	0.563	0.297	0.583	0.552	0.224	3.06	0.842	0.677
TCAGGCAGGTGAAGGTAACTCAGGTACGCAGTCG	0.705	0.13	-0.00372	0.635	0.357	1.52	0.723	0.051
CGTCAAAATTCAAGGTAACGTAACAGAAAGCAGC	0.985	0.175	0.447	-0.0025	0.308	1.64	1.15	0.24
GCTGCTAGGTCAGGTTGGTTAGCTAACGGGTACG	2.43	2.43	3.37	0.744	0.769	1.77	0.549	0.682
